# Laboratory results published in PubChem BioAssay.
# Test system: Fibrinogen (Alexa647-labelled)
# Test: Alexa647-fibrinogen binding to printed small molecules – biochemical, small-molecule microarray, 635/667 nm fluorescence, artefact control for SMM control-protein annotation, profiling panel (AID 1131);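 note: z-score merges 667 nm fluorescence with per-spot signal-to-noise over triplicate slides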
# Conditions: fibrinogen-A647 binding fluorescence, higher = more signal
row,SMILES,composite z-score
1,COCCOC(=O)N1C(=O)[C@@]2(c3cc(C#CCC(C(=O)OC)C(=O)OC)ccc31)[C@H](c1ccccc1OCCO)N1[C@H](c3ccccc3)[C@H](c3ccccc3)OC(=O)[C@H]1[C@@H]2C(=O)N1CCN(c2ncccn2)CC1,0.696
2,C=CCC(OC(C)=O)[C@@H]1[C@@H](N(Cc2ccc(-c3ccccc3)cc2)C(=O)c2cccc3ccccc23)c2cc(OCCCO)ccc2N1C(=O)c1ccc(-c2ccccc2)cc1 (stereo not given in full),0.56
3,O=C(NCCO)C1=C[C@H](Oc2ccccc2I)[C@@H](O)[C@H](N(Cc2ccco2)C(=O)Cc2ccccc2)C1,-0.175
4,C#C[C@H](O[Si](C#Cc1ccc(Oc2ccccc2)cc1)(C(C)C)C(C)C)c1ccccc1,0.385
5,CC1CC/C=C\[C@H]2OC34C=CCN(Cc5ccccc5)C(=O)[C@H]3N(CCCO)C(=O)[C@@H]4C2C(=O)O1 (stereo not given in full),0.623
6,CCOC(=O)C[C@H]1[C@H](OC(=O)c2ccc(C(=O)c3ccccc3)cc2)[C@@H](NC(=O)c2ccccc2)c2cc(OCCCO)ccc2N1C(=O)Cc1ccc(OC)cc1,0.204
7,CC(C)CNC(=O)[C@@]1(Cc2ccccc2I)c2ccccc2C(=O)N(C2CCCCC2)[C@H]1c1ccc(CO)cc1,0.348
8,Cc1ccc(S[C@]2(C(=O)NCCCN(C)C)CC(=O)N(Cc3ccccc3C(F)(F)F)[C@@H]2c2ccc(CO)cc2)cc1,0.109
9,C=CC[C@]1(C(=O)NCCCOC)N=C(c2ccc(OCCCO)cc2)O[C@H]1c1ccccc1CN=[N+]=[N-],1
10,Cc1ccc(S[C@]2(C(=O)NCCCN(C)C)CC(=O)N(Cc3cc(C(F)(F)F)cc(C(F)(F)F)c3)[C@@H]2c2ccc(CO)cc2)cc1,-0.603
11,CCCC[C@H]1OB(O)C[C@H]2C1=C(COC)Cn1c(=O)n(-c3ccccc3)c(=O)n12,0.4
12,COc1ccc(/C=C/C=O)cc1,-1.76
13,NC(=O)NCC#Cc1ccc2c(c1)[C@]1(C(=O)N2)[C@H](c2ccccc2OCCO)N2[C@H](c3ccccc3)[C@H](c3ccccc3)OC(=O)[C@H]2[C@@H]1C(=O)Nc1nc2ccccc2s1,0.613
14,C=CCC(OC(C)=O)[C@@H]1[C@@H](N(Cc2ccc(-c3ccccc3)cc2)C(=O)c2ccc(-c3ccccc3)cc2)c2cc(OCCCO)ccc2N1C(=O)Cc1ccc2ccccc2c1 (stereo not given in full),0.51
15,Cc1ccc(N2C(=O)c3ccccc3[C@@H](C(=O)NC3CC3)[C@@H]2c2ccc(CO)cc2)nc1,-3.9
16,COCCCNC(=O)[C@@]1(C)c2ccccc2C(=O)N(C(C)C)[C@H]1c1ccc(CO)cc1,0.648
17,COC(=O)[C@@]1(Cc2ccc(OC)cc2)[C@@H]2C(=CC(=O)[C@H]2CC(=O)C(=O)N2CCCC2)CN1C(=O)c1ccccc1,0.802
18,C=C(COC)/C(=C/C[C@@H](OC(=O)c1ccncc1)c1ccc(CO)o1)c1cc(C(=O)OC)ccc1OC,0.933

row,SMILES,composite z-score
1,NC(=O)NCC#Cc1ccc2c(c1)[C@]1(C(=O)N2)[C@H](C(=O)Nc2nc3ccccc3s2)[C@H]2C(=O)O[C@H](c3ccccc3)[C@H](c3ccccc3)N2[C@@H]1c1ccccc1OCCO,0.764
2,COc1ccc(C(=O)Nc2ccc(CN3C(=O)[C@]4(O[C@H](CCO)[C@@H]([Si](C)(C)c5ccc(OC)cc5)[C@@H]4C)c4ccccc43)cc2)cc1,0.599
3,COc1cc2c(cc1OC)CN(C(=O)[C@@H]1[C@H]3C(=O)O[C@H](c4ccccc4)[C@H](c4ccccc4)N3[C@H](c3ccc(O)cc3)[C@@]13C(=O)Nc1ccccc13)CC2,0.962
4,[N-]=[N+]=Nc1ccccc1[C@@H]1OC(c2ccc(OCCCO)cc2)=N[C@]1(CCS(=O)(=O)c1ccccc1)C(N)=O,1.02
5,COC(=O)[C@@]1(Cc2ccc(F)cc2)[C@H]2c3cc(C(=O)N4CCCC4)n(CCCNc4ncc(C(F)(F)F)cc4Cl)c3C[C@H]2CN1C(=O)c1ccccc1,0.817
6,[N-]=[N+]=Nc1ccccc1[C@@H]1OC(c2ccc(OCCCO)cc2)=N[C@]1(Cc1ccccc1)C(=O)N1CCOCC1,0.862
7,C=CCC(OC(C)=O)[C@@H]1[C@@H](N(Cc2ccc(-c3ccccc3)cc2)C(=O)Cc2ccc(OC)cc2)c2cc(OCCCO)ccc2N1C(=O)Cc1ccc2ccccc2c1 (stereo not given in full),0.389
8,CC1(C)C2C=C(C(O)C3C=CC4C(=O)NC(=O)C4N3Nc3ccc(Cl)cc3Cl)C[C@@H]1C2 (stereo not given in full),0.606
9,CO[C@H]1O[C@H](CO)[C@@H](OC(=O)Nc2cccc(F)c2)[C@H](OC(=O)Nc2ccccc2)[C@@H]1OC(=O)Nc1ccccc1,0.973
10,COc1ccc(C(O)C2C=CC3C(=O)N(Cc4ccccc4)C(=O)C3N2n2cnnc2)cc1OCc1ccccc1 (stereo not given),0.303
11,COC(=O)[C@@]1(Cc2ccc(OC)cc2)[C@H]2c3cc(C(=O)N4CCCC4)n(Cc4ccc(C)c(F)c4F)c3C[C@H]2CN1C(=O)c1ccccc1,0.97
12,CC(=O)NCCCC[C@@H]1NC(=O)[C@H]2C[C@@H](C(=O)NCCCCCCNC(=O)CS)[C@@H](c3ccc(O)cc3)N2C1=O,-0.397
13,COCCOC(=O)N1C(=O)[C@@]2(c3cc(C#CC4(O)CCCCCC4)ccc31)[C@H](c1ccc(OCCO)cc1)N1[C@H](c3ccccc3)[C@H](c3ccccc3)OC(=O)[C@H]1[C@@H]2C(=O)N1CCN(c2ncccn2)CC1,0.956
14,CCCCCN1CC=CC23O[C@@H]4/C=C\CCC(C)OC(=O)C4[C@H]2C(=O)N(C(C)CO)[C@@H]3C1=O (stereo not given in full),-0.925
15,COc1ccc(C#Cc2ccc3c(c2)[C@]2(C(=O)N3)[C@H](C(=O)NC[C@H](O)c3ccccc3)[C@H]3C(=O)O[C@H](c4ccccc4)[C@H](c4ccccc4)N3[C@@H]2c2ccc(O)cc2)cc1,0.901
16,COc1ccc(C#Cc2ccc3c(c2)[C@]2(C(=O)N3)[C@H](c3ccccc3OCCO)N3[C@H](c4ccccc4)[C@H](c4ccccc4)OC(=O)[C@H]3[C@@H]2C(=O)Nc2nc3ccccc3s2)cc1,0.767
17,CN1C(=O)C2C=CC(C(O)c3ccco3)N(Nc3ccccc3)C2C1=O (stereo not given),0.822
